Source: PubChem
Abeta yeast res: qHTS for compounds that reverse cellular toxicity of Amyloid beta (A-beta) peptide in yeast: Primary Screen; yeast expressing A-beta42, growth rescue, OD600, 48 h; response scale: 0% DMSO, 100% iron-clioquinol control; Potency, µM (series often up to 46.1 µM), hits mostly activators; 410,000 tested, 0.063% active; also: nearly all actives have a fitted effect of over 55% in size
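Yeast growth medium received pinned compounds, then yeast cells expressing toxic A-beta were added; plates incubated at 30 C for 48 hr. Growth read as absorbance at 600 nm, normalized to DMSO and equimolar FeCl3 plus clioquinol controls.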
PINK1 expr mod: A Quantitative High throughput Screen to Identify Chemical Modulators of PINK1 Expression. PINK1 immunofluorescence, high-content cytometry, 24 h. 410,000 tested, 0.2% active. Potency, µM (series often up to 76.6 µM), inactives show at the top dose activation (PINK1 increase), usual class: activators. AID 624263, 2012; active = well fitted activation curve with a large enough effect; inconclusive = small, poorly fitted or top-dose-only effect; cell line not stated here; also: % of control where 0% means no effect; nearly all actives have a fitted effect of over 65% in size
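Stable cell line, 250 cells/well, 12 h attachment; compounds pinned at 5 concentrations, 24 h; CCCP control. Fixed with nuclear dye, primary antibodies 12 h at 10 degrees C, secondary plus cell stain; laser-scanning cytometer read.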
GRP78 ERSR act: qHTS for Inducers of the Endoplasmic Reticulum Stress Response (ERSR) in Human Glioma: qHTS. U87-MG GRP78 promoter luciferase reporter, 16 h. Potency, µM, for inactives: at the top dose activation, hits mostly activators. AID 602332, 2012. 420,000 tested, 0.02% active; also: series mostly up to about 76 µM; % of control where 0% means no effect; nearly all actives have a fitted effect of over 35% in size
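ERSR induction read as luciferase luminescence (Bright-Glo, 10 min at room temperature) in stably transfected human U87-MG glioma cells exposed to compounds for 16 h, using GRP78 as sensor.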
FUS suppressor: qHTS for Suppressors of FUS Proteinopathy: Primary screen using FUS-linked yeast assay; 390,000 tested, 0.24% active; Potency, µM (doses to about 76.6 µM), actives largely listed as activators; AID 1347120, 2019; S. cerevisiae FUS-expressing, growth rescue, OD600, 24 h;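 also: plate controls were DMSO vehicle for no effect and reference control for full effect; nearly all actives have a fitted effect of over 55% in size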
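Absorbance at 600 nm, taken 24hr after compound addition, measured rescue of FUS-yeast growth at 30C. Induction used 2% galactose with seeding at OD 0.005. Controls: CP55940 from 92uM final, DMSO only.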
Vif-A3G inh: qHTS for Inhibitors of Vif-A3G Interactions: qHTS; Potency, µM (series often up to 46.1 µM), without a hit: at the highest dose activity, negative = active, most hits filed as inhibitors; HeLa A3G-eYFP + Vif (tagged APOBEC3G with the HIV-1 protein that degrades it), YFP fluorescence, overnight; 410,000 tested, 0.076% active; also: % is scaled to controls: 0 for no effect and ±100 for the full control effect; nearly all actives have a fitted effect of over 60% in size
Target sequence (Q9HC16 whole entry, looked up): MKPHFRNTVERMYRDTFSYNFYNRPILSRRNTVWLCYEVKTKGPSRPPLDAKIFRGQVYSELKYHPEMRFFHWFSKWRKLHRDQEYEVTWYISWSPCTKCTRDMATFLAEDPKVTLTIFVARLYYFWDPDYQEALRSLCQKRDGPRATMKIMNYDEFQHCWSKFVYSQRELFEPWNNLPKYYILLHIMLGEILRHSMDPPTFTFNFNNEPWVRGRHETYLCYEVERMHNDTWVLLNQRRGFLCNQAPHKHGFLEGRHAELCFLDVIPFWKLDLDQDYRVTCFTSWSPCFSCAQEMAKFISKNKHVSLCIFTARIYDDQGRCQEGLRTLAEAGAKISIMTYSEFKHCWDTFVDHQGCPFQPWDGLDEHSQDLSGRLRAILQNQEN
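HeLa cells stably expressing Vif and C-terminally eYFP-tagged A3G, seeded overnight at 37 deg C, then exposed to compound by pintool overnight at 37 deg C. Rise in yellow fluorescence (Ex 488/Em 500-530, Acumen) marks blocked Vif-driven A3G degradation.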
Vif-APOBEC3F blk: qHTS for Inhibitors of Vif-A3F Interactions: qHTS | Potency, µM (highest dose often 46.1 µM), for the others: top-dose activity, negative = active | HeLa A3F-eYFP + Vif (tagged APOBEC3F with the HIV-1 protein that degrades it), YFP fluorescence increase | 390,000 tested, 0.2% active | AID 602313, 2012; also: % of control where 0% means no effect; nearly all actives have a fitted effect of over 65% in size
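Fluorescence increase (Ex 488/Em 500-530) after overnight compound treatment at 37 deg C flags inhibition of Vif-driven A3F-eYFP loss in stable HeLa A3F-eYFP/Vif cells seeded overnight beforehand.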
* = called active by the depositor; i = inactive; ? = inconclusive; . = not tested or not shown; [ ] = another dose, or the depositor's remark. Hits are enriched below; roughly 0.69% of the tested compounds scored in any of these assays. Unless noted, calls follow the shape of the dose curve; as a rule, active = well fitted curve in the direction sought with a large enough effect; inconclusive = small, poorly fitted or top-dose-only effect, or another doubt; inactive = no such curve, though single readings can be large; an effect the other way counts as inactive or inconclusive. Potency is read from the fitted curve at half-maximal effect.

SMILES	Abeta yeast res	PINK1 expr mod	GRP78 ERSR act	FUS suppressor	Vif-A3G inh	Vif-APOBEC3F blk
CCC1C(=O)NCCN1Cc1ccc2c(c1)CN(Cc1ccc(F)c(OC)c1)CCO2 (stereo not given)	.	-1%	-3%	.	.	.
Cc1cc(=O)[nH]c(N/N=C/c2ccccc2Cl)n1	i	2%	7%	i	-3%	-9%
Cc1onc(-c2ccccc2)c1C(=O)Nc1ncc([N+](=O)[O-])s1	i	13µM*	-2%	i	-7%	-12%
Cn1c(-c2c(N)n(CCc3ccccc3)c3nc4ccccc4nc23)nc2ccccc21	i	5%[38.3 µM]	-5%	?	?	?
CCCS(=O)(=O)NCc1c(C)ncc2c1CCN(C(=O)c1ccc3[nH]c4c(c3c1)CCCC4)C2	.	3%	2%	.	.	.
COc1ccc2c(c1)-c1nc(-n3ncc(C(=O)NCc4cccnc4)c3C3CC3)ncc1CC2	.	0%	-5%	.	.	.
CCOC(=O)/C(=N\Nc1ccc(Cl)cc1)c1csc(Nc2ccccc2)n1	i	3%	-17%	i	-4%	-17%
Cc1ccc(NC(=O)c2ccc(NCc3ccco3)c([N+](=O)[O-])c2)cc1Cl	i	?	-2%	.	?	8.9µM*
CCc1cc(C(=O)Nc2ccc(S(=O)(=O)NC3=NCCCCC3)cc2)sc1C	i	-2%	0%	25µM*	-3%	-17%
Cc1cccc(NC(=O)c2ccc(NCCc3ccccc3)c([N+](=O)[O-])c2)c1	i	14µM*	-3%	i	-17%	?
OC(c1ccc2c(c1)CN(Cc1cccn1-c1ncccn1)CCO2)C1CCCCC1 (stereo not given)	.	1%	-2%	.	.	.
O=C(NC1CCCCC1)C1CCN(S(=O)(=O)c2cccc3nsnc23)CC1	i	10µM*	-5%	i	3%	-8%
COc1cccc(/C=N/NC(=O)c2cc3c(OC)cccc3[nH]2)c1O	i	40µM*	-1%	i	-7%	0%
COC(=O)[C@@H]1CCCN1Cc1ccc2c(c1)CN(Cc1ccc(OC)c(C)c1)CCO2	.	-1%	-1%	.	.	.
COc1cc(/C=C2\SC(=S)N(CCC(=O)Nc3ccccn3)C2=O)cc(OC)c1OC	i	14%	-3%	i	-21%	25µM*
COC(=O)C1CCCCN1Cc1ccc2c(c1)CN(C(=O)c1ccc(C)s1)CCO2 (stereo not given)	.	-1%	-4%	.	.	.
O=C(c1ccc(Sc2cccc(Cl)c2)c([N+](=O)[O-])c1)N1CCN(c2ccccn2)CC1	5µM*	-2%	-6%	i	6%	1%
O=C(CSc1nc2ccccc2c(=O)[nH]1)c1cccs1	i	2%	5%	i	-1%	-1%
Cc1ccccc1Cn1nnc2c(=O)[nH]c(C3CCCN(C(=O)c4ccc(C(C)(C)C)cc4)C3)nc21 (stereo not given)	i	-1%	9%	?	-5%	3%
O=C(Nc1nc2c(F)cccc2s1)c1ccc(S(=O)(=O)N2CCCc3ccccc32)cc1	i	12%	-3%	i	-3%	1%
CCN(CC)S(=O)(=O)c1ccc(Cl)c(NC(=O)COC(=O)C2CCCCC2)c1	11µM*	0%	-6%	i	-4%	-4%
O=S1(=O)CCOC[C@H](c2ccccc2)N1Cc1ccc(Cl)c(Cl)c1	.	.	-5%	.	-2%	.
CCOc1ccc(C(C)NC(=S)NCc2ccc(F)cc2)cc1 (stereo not given)	?	0%	-3%	i	4%	1%
Cc1cnc(SCCN2CCOCC2)nc1C1CCCN(C(=O)c2cccc3c(C)c(C)[nH]c23)C1 (stereo not given)	.	2%	-5%	.	.	.
Cc1cc(C(F)(F)F)c2c(N)c(C(=O)Nc3cc(C)on3)sc2n1	i	22µM*	5%	i	-16%	11µM*
SMILES	Abeta yeast res	PINK1 expr mod	GRP78 ERSR act	FUS suppressor	Vif-A3G inh	Vif-APOBEC3F blk
CN1CCCCC1C(=O)N1CCC(Oc2cccc(CN3CCN(c4ccccn4)CC3)c2)CC1 (stereo not given)	.	0%	-4%	.	.	.
Cc1ccc(OC(C)C(=O)Nc2nonc2-c2ccc(Br)cc2)cc1C (stereo not given)	i	22µM*	.	i	.	.
O=C(Nc1cccc([N+](=O)[O-])c1)c1ccncc1	i	3%	-3%	i	-4%	-1%
C/C(=N\Nc1cc(-c2ccccc2)nc(-c2ccc(Br)cc2)n1)c1cccc(N)c1	i	9%[38.3 µM]	5%	13µM*	-5%	-2%
COC(=O)[C@@H](NC(=O)C1CCCN(c2nc(C)c3ccc(C)cc3n2)C1)C(C)C (stereo not given in full)	.	0%	-4%	.	.	.
COc1ccc(OC)c(NC(=O)Nc2ccc(O)c3ccccc23)c1	i	1%	6%	28µM*	?	2%
C=C(C)c1ccc(C(C)(C)NC(=O)N(Cc2ccccc2)Cc2ccco2)cc1	i	11µM*	-6%	i	-4%	-2%
COCC(=O)Nc1cc(C(=O)N2CCc3c(Cl)cccc3C2)c2c(c1)nc(-c1ccncc1)n2C	.	0%	-5%	.	.	.
NC(=S)n1[nH]c(-c2ccc([N+](=O)[O-])cc2)c(N=Nc2ccc(Cl)cc2)c1=O	i	11µM*	-4%	i	-6%	-33%
COc1ccc(CN2CCC(n3cc(C(=O)N4CCCCC4)nn3)CC2)c(OC)c1	.	0%	-2%	.	.	.
COC(=O)[C@]12C[C@H](CC(=O)NCc3cccc(C(F)(F)F)c3)C(=O)N(Cc3ccc4c(c3)OCO4)C1=C[C@H](C(C)C)O[C@@H]2C1CC1	.	.	.	8.9µM*	.	.
Brc1ccc2c(c1)C(c1ccc(N3CCOCC3)cc1)=NNC(c1cccs1)=N2	i	-2%	32µM*	?	-13%	-9%
COC(=O)C1CCN(Cc2ccc3c(c2)CN(C(=O)c2cc4ccccc4n2C)CCO3)CC1	.	0%	-4%	.	.	.
Cc1ccccc1NC(=S)NC(=O)/C=C/c1ccco1	i	-1%	-6%	8.9µM*	-9%	?
